The source of these data is PubChem BioAssay (NCATS).

The structures appear in SMILES notation. Unmarked numbers belong to inactive results. Inconclusive results are not listed. Calls of active or inactive are those of the source. Unless noted, calls follow the shape of the dose curve; as a rule, active = well fitted curve in the direction sought with a large enough effect; inconclusive = small, poorly fitted or top-dose-only effect, or another doubt; inactive = no such curve, though single readings can be large; an effect the other way counts as inactive or inconclusive. Bounds are passed on as bounds.

In test [1] the target is Lysosomal acid glucosylceramidase (Homo sapiens) (UniProt P04062). The test is described as follows: Glucocerebrosidase-p2 (AID 348; in the data active = potency below about 10 µM; also: potency is read from the fitted curve at half-maximal effect). Particulars: purified GBA, blue fluorogenic substrate, 40 min. The gist of the method:
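Compounds titrated from 0.6 nM upwards against 0.2 nM enzyme in pH 5.9 citric acid/KH2PO4, taurocholate, tween-20; blue fluorogenic substrate 80 uM, 40 min room temperature, stopped and read Ex 365/Em 440 for AC50.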

The target in test [2] is Cytochrome P450 1A2 (Homo sapiens) (UniProt P05177). Briefly: p450-cyp1a2 (AID 410; calls by dose curve; also: potency is read from the fitted curve at half-maximal effect). The gist of the method: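 Human CYP1A2 (20nM) demethylated Luciferin-ME at its Km (100uM) in 100mM KPO4. After 10 min compound preincubation, NADPH regeneration ran the reaction 60 min at room temperature. Luciferin was read by luminescence, normalized to 57 uM furafylline.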
Sequence of Cytochrome P450 1A2 (Homo sapiens) (P05177 whole entry, looked up): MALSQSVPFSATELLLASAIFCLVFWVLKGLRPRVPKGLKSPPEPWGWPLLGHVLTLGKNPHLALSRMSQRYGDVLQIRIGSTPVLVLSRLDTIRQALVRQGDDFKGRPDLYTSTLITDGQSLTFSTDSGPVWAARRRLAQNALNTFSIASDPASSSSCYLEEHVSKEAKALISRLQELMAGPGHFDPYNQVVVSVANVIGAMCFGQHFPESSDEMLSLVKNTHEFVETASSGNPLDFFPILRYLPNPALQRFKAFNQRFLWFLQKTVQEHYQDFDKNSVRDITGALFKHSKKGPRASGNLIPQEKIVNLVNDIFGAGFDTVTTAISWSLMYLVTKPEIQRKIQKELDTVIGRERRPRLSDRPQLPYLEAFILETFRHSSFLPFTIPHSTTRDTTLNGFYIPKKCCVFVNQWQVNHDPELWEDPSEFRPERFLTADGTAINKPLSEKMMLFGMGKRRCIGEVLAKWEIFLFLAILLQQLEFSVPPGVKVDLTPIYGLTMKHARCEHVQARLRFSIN
The target in test [3] is Glucocorticoid receptor (Homo sapiens) (UniProt P04150). Briefly: GR-GFP Redistribution (AID 450;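 active = compounds whose dose series gives a full or clear partial fitted curve of increased nuclear translocation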; also: potency is read from the fitted curve at half-maximal effect). Particulars: U2OS GR-GFP nuclear translocation, laser cytometry, 2 h.
The target of test [4] is Mitogen-activated protein kinase 10 (Mus musculus) (UniProt Q61831). The test is described as follows: JNK3 AlphaScreen Assay (AID 530; active = well fitted curve in either direction with a large enough effect, not every such curve was filed as active;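 also: kinase came from lysate of stimulated human HepG2 cells; signal reports phosphorylation of biotinylated GST-cJun 1-79 at Ser73 with 10 µM ATP; series mostly up to about 57 µM; % is scaled to controls: 0 for no effect and ±100 for the full control effect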). The method in brief:
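qHTS format: compounds tested as titrations against IL-1beta/TNF-alpha-activated HepG2 lysate JNK3 with biotin-GST-cJun substrate and 10 uM ATP at room temperature. Loss of anti-phospho-cJun AlphaScreen signal indicates inhibition.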
(In general: Alpha assays give light when donor and acceptor beads are brought close together.)

Test [5] deals with 3',5'-cyclic-AMP phosphodiesterase 4B (Homo sapiens) (UniProt Q07343). Briefly: qHTS Assay for Inhibitors of PDE-IV (AID 607; active = well fitted activation curve with a large enough effect in the main read-out, with a control signal flat, not every such curve was filed as active; also: % of control where 0% means no effect). The method in brief:
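Live HEK293 cells with a modified cyclic nucleotide-gated (CNG) channel report intracellular cAMP via membrane-potential dye fluorescence (ex 535/em 590 nm). Endogenous PDE-IV was targeted. Compounds were tested at up to 22.9 uM final; RO 20-1724 100 uM served as control.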

Test [6] has as its target Cytochrome P450 2C9 (Homo sapiens) (UniProt P11712). Briefly: qHTS Assay for Inhibitors and Substrates of Cytochrome P450 2C9 (AID 883). Also: potency is read from the fitted curve at half-maximal effect; nearly all actives have a fitted effect of over 60% in size. The gist of the method:
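10nM CYP2C9 + 100uM Luciferin-H (=KM), 25mM KPO4; cpd 10 min 37C; NADPH regen, 60 min 37C; stop/detect with P450 Glo-Buffer 20 min; luminescence. Norm. to 57uM sulphaphenazole as full inhibition.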

Test [7] has as its target Cytochrome P450 3A4 (Homo sapiens) (UniProt P08684). Briefly: qHTS Assay for Inhibitors and Substrates of Cytochrome P450 3A4 (AID 884). Also: potency is read from the fitted curve at half-maximal effect; nearly all actives have a fitted effect of over 50% in size. The gist of the method: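 20 nM human CYP3A4 with 25 uM Luciferin-PPXE (at KM) in 200 mM KPO4, preincubated 10 min with compound; NADPH regeneration started a 60 min RT reaction. Luciferin detected by luminescence, normalized to 57 uM ketoconazole as full inhibition.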
Background: Quantitative high-throughput screening tests each substance at several concentrations.

The target is the same in test [8]. The test is described as follows: qHTS Assay for Activators of Cytochrome P450 3A4 (AID 885). Also: nearly all actives have a fitted effect of over 65% in size. The gist of the method:
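Quantitative HTS format: compounds preincubated with 20nM human CYP3A4 and Luciferin-PPXE substrate at KM, reaction started by NADPH regeneration, stopped after 60 min, luciferase luminescence read 20 min later.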

Test [9] deals with Cytochrome P450 2D6 (Homo sapiens) (UniProt P10635). Briefly: qHTS Assay for Inhibitors and Substrates of Cytochrome P450 2D6 (AID 891). Also: potency is read from the fitted curve at half-maximal effect; nearly all actives have a fitted effect of over 60% in size. The method in brief:
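Human CYP2D6 (5 nM) with 30 uM Luciferin-ME EGE (at Km) in 100 mM KPO4, compound preincubated 10 min, then NADPH regeneration system for 60 min at room temperature. Luciferin read by luminescence; normalized to 1.43 uM quinidine.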

The target in test [10] is Cytochrome P450 2C19 (Homo sapiens) (UniProt P33261). Briefly: qHTS Assay for Inhibitors and Substrates of Cytochrome P450 2C19 (AID 899). Also: potency is read from the fitted curve at half-maximal effect; nearly all actives have a fitted effect of over 60% in size. The method in brief: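 Luminescent read-out of luciferin formed from Luciferin-H EGE (10uM, equal to KM). Enzyme 5nM in 50mM KPO4; compound added, 10 min at 37C, then NADPH regenerating system for 60 min at 37C. Full inhibition defined by 57uM ketoconazole.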
Sequence of Cytochrome P450 2C19 (Homo sapiens) (P33261 whole entry, looked up): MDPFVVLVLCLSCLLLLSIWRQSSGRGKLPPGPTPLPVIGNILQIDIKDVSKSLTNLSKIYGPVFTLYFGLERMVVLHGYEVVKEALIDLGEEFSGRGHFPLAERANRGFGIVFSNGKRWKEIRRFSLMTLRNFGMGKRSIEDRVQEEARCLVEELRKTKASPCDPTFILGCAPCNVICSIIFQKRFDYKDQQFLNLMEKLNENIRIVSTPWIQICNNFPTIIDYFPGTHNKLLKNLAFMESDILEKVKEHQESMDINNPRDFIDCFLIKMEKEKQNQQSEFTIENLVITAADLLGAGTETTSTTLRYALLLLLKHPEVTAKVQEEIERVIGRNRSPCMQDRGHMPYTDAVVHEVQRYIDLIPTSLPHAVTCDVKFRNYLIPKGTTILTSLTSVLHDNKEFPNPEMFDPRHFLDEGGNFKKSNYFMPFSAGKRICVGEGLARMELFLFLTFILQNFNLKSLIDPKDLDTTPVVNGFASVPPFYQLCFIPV

For test [11], the target named is Rap guanine nucleotide exchange factor 3 (Homo sapiens) (UniProt O95398). Briefly: Confirmatory qHTS for agonist of cAMP-regulated guanine nucleotide exchange factor 3 (EPAC1) (AID 1645881).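 Also: EPAC1 catalysed release of BODIPY-GDP from Rap1B seen as fluorescence loss; 100% = effect of cAMP agonist control; nearly all actives have a fitted effect of over 75% in size.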
Sequence of Rap guanine nucleotide exchange factor 3 (Homo sapiens) (O95398 whole entry, looked up): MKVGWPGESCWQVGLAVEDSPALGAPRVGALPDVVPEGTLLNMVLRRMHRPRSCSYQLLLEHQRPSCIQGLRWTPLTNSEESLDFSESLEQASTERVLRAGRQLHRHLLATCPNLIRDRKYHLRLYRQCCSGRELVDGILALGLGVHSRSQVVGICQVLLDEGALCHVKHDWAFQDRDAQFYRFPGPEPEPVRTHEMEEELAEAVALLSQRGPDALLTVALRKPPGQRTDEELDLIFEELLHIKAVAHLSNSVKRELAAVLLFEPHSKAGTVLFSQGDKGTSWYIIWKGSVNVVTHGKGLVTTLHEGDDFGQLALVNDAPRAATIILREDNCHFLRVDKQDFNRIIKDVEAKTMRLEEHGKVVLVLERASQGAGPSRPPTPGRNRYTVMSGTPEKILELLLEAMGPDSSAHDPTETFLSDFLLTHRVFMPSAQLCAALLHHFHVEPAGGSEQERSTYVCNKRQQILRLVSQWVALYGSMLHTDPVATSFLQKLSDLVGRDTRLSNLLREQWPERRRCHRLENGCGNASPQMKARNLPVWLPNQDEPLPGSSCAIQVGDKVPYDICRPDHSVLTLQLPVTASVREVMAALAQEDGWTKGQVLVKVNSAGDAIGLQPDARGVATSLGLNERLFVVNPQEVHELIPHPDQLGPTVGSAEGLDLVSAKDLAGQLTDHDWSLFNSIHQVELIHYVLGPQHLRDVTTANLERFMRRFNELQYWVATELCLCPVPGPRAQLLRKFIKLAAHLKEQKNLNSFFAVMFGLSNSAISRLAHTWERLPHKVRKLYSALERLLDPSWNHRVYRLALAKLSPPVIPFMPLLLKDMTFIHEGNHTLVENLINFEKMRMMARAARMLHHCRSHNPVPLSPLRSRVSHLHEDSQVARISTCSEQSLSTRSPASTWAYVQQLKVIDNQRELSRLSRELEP
In test [12] the target is Rap guanine nucleotide exchange factor 4 (Homo sapiens) (UniProt Q8WZA2). Briefly: Confirmatory qHTS for agonist of cAMP-regulated guanine nucleotide exchange factor 4 (EPAC2) (AID 1645884).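 Also: nucleotide exchange releases bodipy-GDP from Rap1 and this lowers its fluorescence; % is scaled to controls: 0 for no effect and ±100 for the full control effect; nearly all actives have a fitted effect of over 65% in size.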
Sequence of Rap guanine nucleotide exchange factor 4 (Homo sapiens) (Q8WZA2 whole entry, looked up): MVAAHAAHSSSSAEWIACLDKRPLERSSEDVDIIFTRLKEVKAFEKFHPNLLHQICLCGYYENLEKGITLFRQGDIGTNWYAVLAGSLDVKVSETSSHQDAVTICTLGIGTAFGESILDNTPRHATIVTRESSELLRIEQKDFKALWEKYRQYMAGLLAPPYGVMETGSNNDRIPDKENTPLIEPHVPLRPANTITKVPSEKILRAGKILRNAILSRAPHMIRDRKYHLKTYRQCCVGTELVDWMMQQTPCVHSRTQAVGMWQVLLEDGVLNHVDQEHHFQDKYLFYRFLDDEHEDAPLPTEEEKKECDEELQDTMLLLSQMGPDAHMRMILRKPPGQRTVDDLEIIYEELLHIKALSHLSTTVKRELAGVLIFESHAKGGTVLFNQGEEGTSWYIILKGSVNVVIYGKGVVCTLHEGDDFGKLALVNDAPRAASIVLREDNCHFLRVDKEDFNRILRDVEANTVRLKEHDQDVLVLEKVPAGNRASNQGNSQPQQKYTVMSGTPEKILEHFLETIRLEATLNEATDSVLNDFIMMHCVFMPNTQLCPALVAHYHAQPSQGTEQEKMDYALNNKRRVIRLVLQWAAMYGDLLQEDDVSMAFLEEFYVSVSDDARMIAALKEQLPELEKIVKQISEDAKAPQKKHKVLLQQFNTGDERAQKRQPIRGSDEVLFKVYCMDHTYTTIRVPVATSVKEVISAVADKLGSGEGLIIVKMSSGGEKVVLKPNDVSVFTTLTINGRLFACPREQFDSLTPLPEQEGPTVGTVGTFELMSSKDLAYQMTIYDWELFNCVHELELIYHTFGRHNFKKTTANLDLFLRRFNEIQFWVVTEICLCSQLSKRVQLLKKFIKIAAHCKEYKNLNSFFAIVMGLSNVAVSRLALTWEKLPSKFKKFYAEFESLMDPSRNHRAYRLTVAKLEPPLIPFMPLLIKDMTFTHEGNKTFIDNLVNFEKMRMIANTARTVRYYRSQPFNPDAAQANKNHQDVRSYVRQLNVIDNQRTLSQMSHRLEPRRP
Test [13] has the same target. The test is described as follows: Confirmatory qHTS for antagonist of cAMP-regulated guanine nucleotide exchange factor 4 (EPAC2) (AID 1645885). Also: nearly all actives have a fitted effect of over 25% in size. Also: potency is read from the fitted curve at half-maximal effect. As to activity change, negative = inhibition: % is scaled to controls: 0 for no effect and ±100 for the full control effect.
The target of test [14] is Rap guanine nucleotide exchange factor 3 (Homo sapiens) (UniProt O95398). Briefly: Counterscreen qHTS for antagonist of cAMP-regulated guanine nucleotide exchange factor 3 (EPAC1) (AID 1645888).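 Also: fluorescence loss as bound BODIPY-GDP is released from Rap1B; % of control where 0% means no effect.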 The gist of the method:
(§1)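 Rap1B–BODIPY-GDP (250 nM) with 50 uM GDP; compounds pin-transferred to 9.74 nM–152 uM final (activator) or from 7.32 nM upwards (inhibitor). Fluorescence Ex/Em 480/540 nm read at 5 and 30 min, then after adding cAMP or buffer, at room temperature.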
(In general: Counterscreens check selectivity or assay interference.)

Test [15] has the same target. The test is described as follows: Counterscreen qHTS for agonist of cAMP-regulated guanine nucleotide exchange factor 3 (EPAC1) (AID 1645889). Also: % of control where 0% means no effect; nearly all actives have a fitted effect of over 40% in size. The gist of the method: as §1
Test [16] has as its target Tumor susceptibility gene 101 protein (Homo sapiens) (UniProt Q99816). Briefly: qHTS Assay for Iinhibitors of HIV-1 Budding by Blocking the Interaction of PTAP/TSG101: Hit Validation (AID 651600). Also: potency is read from the fitted curve at half-maximal effect; nearly all actives have a fitted effect of over 70% in size. The method in brief:
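Fluorescence polarization binding assay: Tsg101 binding domain (10 uM final) pre-dispensed with compounds, then FITC-labeled PTAP-motif peptide (50 nM final) added; 20 min at r.t. in HEPES pH 7.5 buffer with NaCl, Tween 20, EDTA, TCEP.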

Test [17] is described as follows: qHTS for Inhibitors of Plasmodium falciparum (DD2) proliferation (AID 504314).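 Also: parasite DNA measured by SYBR Green fluorescence after red cell lysis; plate controls were DMSO vehicle for no effect and artemisinin wells for full effect.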 The gist of the method:
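Fluorescence read-out (ex 485/em 535 nm) of SYBR Green-stained parasite DNA quantifies intraerythrocytic growth. Cultures at 0.3% parasitemia and 2.5% hematocrit were treated for 72 h; data normalized to DMSO and 0.29 uM artemisinin wells.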

Test [18] in a line: qHTS for Inhibitors of Plasmodium falciparum (GB4) proliferation (AID 504315).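 Also: 0% = DMSO vehicle and -100% = 0.29 µM artemisinin control; nearly all actives have a fitted effect of over 50% in size.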 The gist of the method: (§2)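 Erythrocytes infected with P. falciparum line (0.3% parasitemia, 2.5% hematocrit final) incubated with compounds 72 h at 37 °C, 5% CO2; SYBR Green lysis buffer added, fluorescence read next day. Normalized to 0.29 uM artemisinin and DMSO.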
A short description of test [19]: qHTS for Inhibitors of Plasmodium falciparum (7G8) proliferation (AID 504316).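 Also: series mostly up to about 6.7 µM; 0% = DMSO vehicle and -100% = 0.29 µM artemisinin full kill; nearly all actives have a fitted effect of over 65% in size.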 The gist of the method:
as §2

Test [20] in a line: qHTS for Inhibitors of Plasmodium falciparum (HB3) proliferation (AID 504318).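 Also: 0% = DMSO vehicle and -100% = artemisinin control; nearly all actives have a fitted effect of over 60% in size.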 The method in brief: as §2
The nature of test [21]: qHTS for Inhibitors of Plasmodium falciparum (CP250) proliferation (AID 504320).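 Also: plate controls were DMSO vehicle for no effect and 0.29 µM artemisinin control for full effect.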 The gist of the method: as §2

Sequence of Cytochrome P450 3A4 (Homo sapiens) (P08684 whole entry, looked up): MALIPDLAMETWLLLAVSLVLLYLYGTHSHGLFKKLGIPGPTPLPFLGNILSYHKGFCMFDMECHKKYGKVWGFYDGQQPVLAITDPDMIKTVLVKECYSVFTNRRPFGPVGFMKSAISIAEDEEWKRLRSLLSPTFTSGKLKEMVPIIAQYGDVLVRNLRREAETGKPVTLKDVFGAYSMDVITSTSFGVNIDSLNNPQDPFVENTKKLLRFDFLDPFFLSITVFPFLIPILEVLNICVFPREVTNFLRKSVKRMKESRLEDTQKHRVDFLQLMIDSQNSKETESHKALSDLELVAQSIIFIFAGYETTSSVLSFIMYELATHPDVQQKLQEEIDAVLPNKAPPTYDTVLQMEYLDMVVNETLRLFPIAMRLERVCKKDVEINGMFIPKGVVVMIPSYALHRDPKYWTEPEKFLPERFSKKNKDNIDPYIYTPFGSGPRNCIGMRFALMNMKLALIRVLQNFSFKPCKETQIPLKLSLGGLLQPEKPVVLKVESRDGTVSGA
Sequence of Tumor susceptibility gene 101 protein (Homo sapiens) (Q99816 whole entry, looked up, the tested form may be a part): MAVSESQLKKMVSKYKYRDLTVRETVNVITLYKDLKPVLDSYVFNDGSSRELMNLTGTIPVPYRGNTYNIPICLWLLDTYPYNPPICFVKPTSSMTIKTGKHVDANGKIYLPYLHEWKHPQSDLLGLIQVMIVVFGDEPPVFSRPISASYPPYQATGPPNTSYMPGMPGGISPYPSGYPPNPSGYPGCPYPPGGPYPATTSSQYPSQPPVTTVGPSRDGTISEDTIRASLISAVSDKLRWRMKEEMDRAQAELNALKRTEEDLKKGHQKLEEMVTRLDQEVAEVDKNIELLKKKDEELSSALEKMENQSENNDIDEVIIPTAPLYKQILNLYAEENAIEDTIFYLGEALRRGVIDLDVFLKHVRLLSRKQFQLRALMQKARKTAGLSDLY
Sequence of Cytochrome P450 2D6 (Homo sapiens) (P10635 whole entry, looked up): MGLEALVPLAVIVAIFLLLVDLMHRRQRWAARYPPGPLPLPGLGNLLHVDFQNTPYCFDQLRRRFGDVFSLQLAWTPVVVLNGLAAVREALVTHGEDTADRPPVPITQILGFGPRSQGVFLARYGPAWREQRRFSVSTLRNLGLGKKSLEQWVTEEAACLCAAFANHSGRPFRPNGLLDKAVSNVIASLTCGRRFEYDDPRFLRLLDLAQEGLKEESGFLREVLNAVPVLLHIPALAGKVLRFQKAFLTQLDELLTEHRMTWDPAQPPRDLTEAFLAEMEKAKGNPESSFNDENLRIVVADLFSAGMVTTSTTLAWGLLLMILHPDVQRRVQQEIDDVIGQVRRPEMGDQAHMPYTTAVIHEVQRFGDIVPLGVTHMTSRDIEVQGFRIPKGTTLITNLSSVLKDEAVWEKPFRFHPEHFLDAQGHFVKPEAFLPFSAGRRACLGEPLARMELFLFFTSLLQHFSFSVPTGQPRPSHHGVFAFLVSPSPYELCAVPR
Sequence of Cytochrome P450 2C9 (Homo sapiens) (P11712 whole entry, looked up): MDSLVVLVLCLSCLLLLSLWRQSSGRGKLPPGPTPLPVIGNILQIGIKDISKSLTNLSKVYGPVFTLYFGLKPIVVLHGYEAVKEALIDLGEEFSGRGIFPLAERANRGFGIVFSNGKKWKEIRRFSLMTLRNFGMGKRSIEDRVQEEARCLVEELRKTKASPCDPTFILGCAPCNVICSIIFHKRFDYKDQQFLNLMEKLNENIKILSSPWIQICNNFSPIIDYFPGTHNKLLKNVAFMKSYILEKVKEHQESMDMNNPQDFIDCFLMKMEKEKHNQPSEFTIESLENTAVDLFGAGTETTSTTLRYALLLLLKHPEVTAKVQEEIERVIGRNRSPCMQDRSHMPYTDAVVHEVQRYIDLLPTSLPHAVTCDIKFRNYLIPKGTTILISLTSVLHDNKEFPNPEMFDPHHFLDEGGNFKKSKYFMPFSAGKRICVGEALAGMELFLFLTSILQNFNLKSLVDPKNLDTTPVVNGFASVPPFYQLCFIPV

As to `O=C1C=C(NCCc2cc(Br)c(O)c(Br)c2)C(=O)c2ncccc21`, the Potency in [1] is more than 11.4 µM; in [2], 3.16 µM (active); in [3] it was more than 46 µM; in test [6], 1.58 µM (active); in [7] it was 3.16 µM (active); in [9], 1.58 µM (active). Besides, the Potency in test [10] was 0.501 µM (active). The activity change, negative = inhibition in test [4] is 0.257% [at 11.4 µM]; in test [14] it was -20.2% [at 30.8 µM]. The Potency result in test [5], in test [11] and in [13] was “inactive” in each case. For the same compound, the activity change, positive = activation in test [8] was -62.8% [at 11.4 µM]. Moreover, the activation was 5.19% [at 17.1 µM, percent relative to cAMP agonist control] in [12] and 14.9% [at 30.8 µM] in test [15].

With `O=C1/C(=C/c2ccco2)Oc2c1ccc(O)c2CN1CCCCC1`, the Potency in [16] is 32.6 µM (active); in test [13], 84.9 µM (active). Moreover, the Potency result in test [11], in [12], in test [14] and in test [15] was “inactive” each time.

Regarding `C=CCn1c(=O)/c(=C/c2ccc(C)o2)s/c1=C(/C#N)C(=O)c1ccccc1`, the Potency in [16] is 18.3 µM (active). Further, the Potency entry in test [11] and in test [13] was “inactive” throughout. Also, the activation was 3.1% [at 17.1 µM, percent relative to cAMP agonist control] in [12] and 34.7% [at 30.8 µM] in test [15]. Besides, the activity change, negative = inhibition in test [14] is -7.69% [at 30.8 µM].

For the compound `COC(=O)C1=C(C)N(Cc2ccccc2)C(=O)N[C@H]1c1cccc(C(F)(F)F)c1`, the result in [17], in test [18], in test [19], in test [20] and in test [21] was inactive. Besides, the Potency entry in test [11] and in test [13] was “inactive” each time. Moreover, the activation is 7.76% [at 17.1 µM, percent relative to cAMP agonist control] in [12] and 10.2% [at 30.8 µM] in test [15]. In test [14], the activity change, negative = inhibition is -21.1% [at 30.8 µM].

With `COc1ccc(-c2nc(C)ncc2-c2ccccc2)c(O)c1`, the Potency entry in test [11] and in [13] was “inactive” throughout. Moreover, the activation was -0.293% [at 17.1 µM, percent relative to cAMP agonist control] in test [12] and -4.43% [at 30.8 µM] in test [15]. In addition, the activity change, negative = inhibition in [14] is -10.8% [at 30.8 µM].

Consider `COc1ccc(C(=O)Nc2ccccc2-c2nnn(CC(N)=O)n2)cc1`, for which the Potency entry in test [11], in [12], in test [13], in test [14] and in test [15] was “inactive” throughout.

Regarding `COC(=O)CC1(c2ccc(OC)cc2)C(=O)c2ccccc2C1=O`, the Potency result in test [11], in test [12], in test [13] and in test [15] was “inactive” throughout.

In the case of `CCCCC[C@@H](C)N1C[C@H](COCc2ccccc2)Oc2cc(N3CC[C@@H](O)C3)ccc2S1(=O)=O`, the Potency entry in test [11], in test [12], in [13] and in test [15] was “inactive” throughout.
